The values that follow come from PubChem BioAssay.

Each structure is given as a SMILES string. Activity calls are given as the source filed them.

Assay [1] can be described thus: small molecules captured by biotinylated probe aFSTL3 – biochemical, small-molecule microarray, fluorescence 635/667, stem cell growth factor project, primary screen (AID 1064).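 Note: measures binding of the biotinylated anti-FSTL3 antibody to printed compounds.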 The note with it: higher = more signal.
Assay [2] is described as follows: binders from COS7 lysate, DM2A8 probe, primary screen, torsin A project, cell lysate, small-molecule microarray, fluorescence 635/667 (AID 1065). The note with it: higher = more signal, COS7 lysate expressing mutant human TOR1A.
Assay [3] in a line: small molecules captured by biotinylated probe aFGF2 – biochemical, small-molecule microarray, fluorescence 635/667, stem cell growth factor project, primary screen (AID 1067).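 Note: measures binding of biotinylated aFGF2 protein to printed compounds on slides; z-score merges feature fluorescence and signal-to-noise across triplicate slides.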 The note with it: higher = more signal.
Assay [4] is described as follows: small molecules captured by biotinylated probe aFGF10 – biochemical, small-molecule microarray, fluorescence 635/667, stem cell growth factor project, primary screen (AID 1071).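 Note: score merges 667 nm spot intensity and signal to noise from triplicate slides.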 The note with it: higher = more signal.
In assay [5] the target is Neurogenic locus notch homolog protein 2 (Homo sapiens) (UniProt Q04721). Kind of assay: small molecules binding Notch2 protein – biochemical, small-molecule microarray, 635 nm fluorescence, stem cell growth factors, primary screen (AID 1073). The note with it: higher = more signal.
The target in assay [6] is Pro-neuregulin-1, membrane-bound isoform (Homo sapiens) (UniProt Q02297). As to the kind of experiment: small molecules binding neuregulin-1 protein – biochemical, small-molecule microarray, fluorescence 635/667, psychiatric disease protein project, primary screen (AID 1075).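 Note: score combines 667 nm spot fluorescence with signal to noise.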 The note with it: NRG1 binding, 635 nm fluorescence, higher = more signal.
Assay [7] concerns Neuregulin-1 EGF-like domain. Kind of assay: small molecules binding NRG1 EGF domain – biochemical, small-molecule microarray, 635 nm fluorescence, primary screen (AID 1081).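 Note: binding of the protein to compounds printed on small-molecule microarray slides.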 The note with it: higher = more signal.
A short description of assay [8]: FRG1 expression reporter modulators in myotubes – cell-based, C2C12 myotubes, firefly/Renilla luciferase, luminescence, FRG1 inhibition for FSHD, primary screen (AID 1084). The note with it: FRG1 promoter luciferase, higher = more signal, called active from +8 up or from −8 down.
The nature of assay [9]: small molecules captured by biotinylated probe aFST – biochemical, small-molecule microarray, fluorescence 635/667, stem cell growth factor project, primary screen (AID 1086).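 Note: score merges 667 nm fluorescence with signal-to-noise of each printed compound spot.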 The following applies: higher = more signal.
A short description of assay [10]: binders of probe aHhip on microarray, primary screen, stem cell growth factor project, biochemical, small-molecule microarray, fluorescence 635/667 (AID 1087).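 Note: score merges spot fluorescence at 667nm with spot signal to noise ratio.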 The note with it: higher = more signal.
Assay [11] has as its system PRMT1 (protein arginine N-methyltransferase 1). Kind of assay: small molecules binding arginine methyltransferase PRMT1 – biochemical, small-molecule microarray, 635 nm fluorescence, primary screen (AID 1088).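 Note: binding of Prmt1 protein to compounds spotted on small-molecule microarray slides.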 The note with it: higher = more signal.
A short description of assay [12]: growth effects on S. cerevisiae YJM789 – YJM789 clinical isolate, OD600, 24 h, basal, primary screen (AID 1089).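 Note: growth of clinical yeast isolate S. cerevisiae YJM 789 seeded 1000 cells per well; test concentration not given here.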 The following applies: higher = more signal, called active from +8 up or from −8 down.
The nature of assay [13]: S. pombe growth modifiers, basal conditions – strain 972, OD600, 24 h, no modulator, primary screen (AID 1090).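 Note: basal condition with compound alone and no growth modifier present; test concentration not given here.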 The note with it: S. pombe 972 growth, higher = more signal, called active from +8 up or from −8 down.
The nature of assay [14]: budding yeast growth modifiers under rapamycin – strain BY4716, OD600, 96 h, primary screen (AID 1091). Note: test concentration not given here. The following applies: S. cerevisiae BY4716 + rapamycin, higher = more signal, called active from +8 up or from −8 down.
The target of assay [15] is Torsin-1A-interacting protein 2 (Homo sapiens) (UniProt Q8NFQ8). As to the kind of experiment: small molecules binding lysate-expressed LULL1 – cell lysate, human LULL1 lysate, 635/667 nm fluorescence, primary screen (AID 1092).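 Note: score merges per-feature 667 nm fluorescence with signal-to-noise.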 The following applies: small-molecule microarray, hLULL1 lysate binding, 635 nm fluorescence; higher = more signal.
Assay [16] is described as follows: optical density change of DRC41 E. coli – strain DRC41, OD650, 24 h, E. coli filamentation project, primary screen (AID 1093).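 Note: MC1000 strain lacking acrAB efflux and sulA so SOS filamentation is blocked; test concentration not given here.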 The following applies: E. coli DRC41 growth, higher = more signal, called active from +8 up or from −8 down.
The nature of assay [17]: probe aLefty2 binding to arrayed compounds – biochemical, biotinylated probe, 635/667 nm fluorescence, primary screen (AID 1094).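 Note: score merges spot fluorescence near 667 nm with spot signal-to-noise ratio.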 The following applies: small-molecule microarray, higher = more signal.
Assay [18] deals with Noggin (protein binding on small-molecule microarray). As to the kind of experiment: small molecules binding Noggin protein – biochemical, 635/667 nm fluorescence, primary screen (AID 1095).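 Note: score merges 667 nm feature fluorescence with signal to noise over triplicate slides.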 The note with it: 635 nm fluorescence, higher = more signal.
The target in assay [19] is Neurogenic locus notch homolog protein 3 (Homo sapiens) (UniProt Q9UM47). As to the kind of experiment: small molecules binding NOTCH3 protein – biochemical, 635/667 nm fluorescence, primary screen (AID 1096). The note with it: small-molecule microarray, 635 nm fluorescence, higher = more signal.
Assay [20] is described as follows: probe aEGFR binding to arrayed compounds – biochemical, biotinylated probe, 635/667 nm fluorescence, primary screen (AID 1097).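 Note: probe is a biotinylated anti-EGFR antibody binding compounds printed on slides; score combines fluorescence near 667 nm and signal to noise of each spot.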 The note with it: small-molecule microarray, higher = more signal.

Neurogenic locus notch homolog protein 2 (Homo sapiens), sequence (Q04721 whole entry, looked up, canonical isoform): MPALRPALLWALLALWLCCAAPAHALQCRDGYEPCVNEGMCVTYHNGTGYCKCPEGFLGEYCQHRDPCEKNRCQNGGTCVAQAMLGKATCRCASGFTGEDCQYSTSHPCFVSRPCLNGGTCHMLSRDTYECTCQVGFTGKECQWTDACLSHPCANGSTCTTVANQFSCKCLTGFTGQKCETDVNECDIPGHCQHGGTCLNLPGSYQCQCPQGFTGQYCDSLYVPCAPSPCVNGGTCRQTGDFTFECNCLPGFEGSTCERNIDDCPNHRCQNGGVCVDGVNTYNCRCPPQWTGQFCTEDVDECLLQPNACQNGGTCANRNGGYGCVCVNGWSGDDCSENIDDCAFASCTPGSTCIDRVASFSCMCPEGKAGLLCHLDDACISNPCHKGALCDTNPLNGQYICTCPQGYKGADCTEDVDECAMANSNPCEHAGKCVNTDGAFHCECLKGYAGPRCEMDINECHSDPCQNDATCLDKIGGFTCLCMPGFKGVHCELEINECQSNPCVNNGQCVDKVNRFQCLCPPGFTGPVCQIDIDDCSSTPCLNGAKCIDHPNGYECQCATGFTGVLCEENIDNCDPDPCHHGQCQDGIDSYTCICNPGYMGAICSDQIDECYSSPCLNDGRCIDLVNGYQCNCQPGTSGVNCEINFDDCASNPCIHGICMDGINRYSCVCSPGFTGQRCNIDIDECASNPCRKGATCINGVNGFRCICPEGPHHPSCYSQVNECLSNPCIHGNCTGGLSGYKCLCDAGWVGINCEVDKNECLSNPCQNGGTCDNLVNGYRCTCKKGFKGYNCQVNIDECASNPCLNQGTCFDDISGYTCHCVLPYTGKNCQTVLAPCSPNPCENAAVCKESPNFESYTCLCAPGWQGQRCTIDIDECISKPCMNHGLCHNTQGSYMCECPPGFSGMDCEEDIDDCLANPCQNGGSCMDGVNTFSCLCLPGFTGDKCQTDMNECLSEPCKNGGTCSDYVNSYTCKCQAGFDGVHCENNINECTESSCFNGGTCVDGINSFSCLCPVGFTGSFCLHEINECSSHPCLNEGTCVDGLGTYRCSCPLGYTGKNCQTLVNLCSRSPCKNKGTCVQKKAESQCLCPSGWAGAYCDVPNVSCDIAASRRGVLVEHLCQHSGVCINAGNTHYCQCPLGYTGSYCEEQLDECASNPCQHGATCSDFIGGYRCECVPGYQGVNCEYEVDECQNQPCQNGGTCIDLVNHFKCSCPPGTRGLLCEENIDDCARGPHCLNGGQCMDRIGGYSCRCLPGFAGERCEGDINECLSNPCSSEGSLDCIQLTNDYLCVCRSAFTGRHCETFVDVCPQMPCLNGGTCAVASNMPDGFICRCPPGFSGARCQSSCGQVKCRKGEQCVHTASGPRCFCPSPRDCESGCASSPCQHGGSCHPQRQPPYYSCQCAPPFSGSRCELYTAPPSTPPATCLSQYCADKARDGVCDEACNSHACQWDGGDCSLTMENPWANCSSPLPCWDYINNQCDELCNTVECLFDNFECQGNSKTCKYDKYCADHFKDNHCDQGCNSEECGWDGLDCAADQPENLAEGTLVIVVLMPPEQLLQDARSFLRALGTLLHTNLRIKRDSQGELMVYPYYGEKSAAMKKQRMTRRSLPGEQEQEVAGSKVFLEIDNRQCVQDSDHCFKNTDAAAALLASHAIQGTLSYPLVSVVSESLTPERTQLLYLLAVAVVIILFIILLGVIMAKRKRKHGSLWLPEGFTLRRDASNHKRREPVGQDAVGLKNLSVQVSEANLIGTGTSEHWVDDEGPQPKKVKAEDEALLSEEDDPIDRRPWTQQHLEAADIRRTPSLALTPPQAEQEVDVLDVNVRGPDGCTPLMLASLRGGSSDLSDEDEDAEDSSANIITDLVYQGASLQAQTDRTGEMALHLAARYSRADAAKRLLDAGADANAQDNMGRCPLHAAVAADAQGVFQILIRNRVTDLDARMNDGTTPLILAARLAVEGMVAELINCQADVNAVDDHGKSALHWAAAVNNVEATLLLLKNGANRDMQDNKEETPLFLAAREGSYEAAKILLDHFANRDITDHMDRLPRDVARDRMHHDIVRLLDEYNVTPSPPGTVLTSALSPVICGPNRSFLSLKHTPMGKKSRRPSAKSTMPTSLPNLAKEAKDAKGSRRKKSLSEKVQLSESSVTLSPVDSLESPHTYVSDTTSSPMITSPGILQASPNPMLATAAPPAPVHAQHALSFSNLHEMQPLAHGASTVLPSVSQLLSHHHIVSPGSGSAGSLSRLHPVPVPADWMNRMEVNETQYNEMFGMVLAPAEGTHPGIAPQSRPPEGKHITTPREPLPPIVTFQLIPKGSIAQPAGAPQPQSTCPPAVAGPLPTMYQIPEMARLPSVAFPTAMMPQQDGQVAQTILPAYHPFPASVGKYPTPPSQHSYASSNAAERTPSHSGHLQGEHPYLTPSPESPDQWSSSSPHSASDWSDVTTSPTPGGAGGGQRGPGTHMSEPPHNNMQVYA
Pro-neuregulin-1, membrane-bound isoform (Homo sapiens), sequence (Q02297 whole entry, looked up, the tested form may be a part, canonical isoform): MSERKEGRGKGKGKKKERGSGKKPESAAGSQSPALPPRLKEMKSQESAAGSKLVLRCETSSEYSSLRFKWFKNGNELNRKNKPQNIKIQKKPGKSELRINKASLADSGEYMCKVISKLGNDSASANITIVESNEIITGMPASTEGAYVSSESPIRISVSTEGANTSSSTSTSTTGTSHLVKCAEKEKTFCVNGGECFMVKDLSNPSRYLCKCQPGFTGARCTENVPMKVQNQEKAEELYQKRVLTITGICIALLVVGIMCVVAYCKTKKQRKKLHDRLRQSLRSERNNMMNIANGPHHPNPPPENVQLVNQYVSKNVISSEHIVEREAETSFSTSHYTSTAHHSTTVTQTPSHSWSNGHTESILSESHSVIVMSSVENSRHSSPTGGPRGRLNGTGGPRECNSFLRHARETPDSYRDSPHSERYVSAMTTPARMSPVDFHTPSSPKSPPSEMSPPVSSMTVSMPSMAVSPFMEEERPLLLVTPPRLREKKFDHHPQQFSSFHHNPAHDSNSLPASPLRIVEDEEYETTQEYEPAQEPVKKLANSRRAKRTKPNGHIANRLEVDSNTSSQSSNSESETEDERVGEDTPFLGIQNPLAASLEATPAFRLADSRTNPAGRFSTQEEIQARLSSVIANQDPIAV
Torsin-1A-interacting protein 2 (Homo sapiens), sequence (Q8NFQ8 whole entry, looked up): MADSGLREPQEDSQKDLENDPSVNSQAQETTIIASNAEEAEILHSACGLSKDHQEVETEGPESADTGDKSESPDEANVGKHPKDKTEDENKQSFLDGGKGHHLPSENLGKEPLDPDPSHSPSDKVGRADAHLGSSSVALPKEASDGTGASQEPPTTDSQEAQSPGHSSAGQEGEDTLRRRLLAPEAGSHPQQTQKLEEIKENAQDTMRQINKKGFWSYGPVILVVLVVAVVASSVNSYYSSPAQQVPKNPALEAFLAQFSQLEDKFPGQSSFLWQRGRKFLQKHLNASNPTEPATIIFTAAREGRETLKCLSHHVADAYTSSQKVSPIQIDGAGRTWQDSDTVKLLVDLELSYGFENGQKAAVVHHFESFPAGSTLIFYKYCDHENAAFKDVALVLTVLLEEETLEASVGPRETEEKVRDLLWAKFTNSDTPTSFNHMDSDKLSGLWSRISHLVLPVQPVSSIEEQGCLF

For the compound `CN(C)C(=O)[C@]1(CCC(=O)OC(C)(C)C)N=C(c2ccc(OCCCO)cc2)O[C@@H]1c1ccccc1N=[N+]=[N-]`, the composite z-score in [1] stood at 0.542; in [2] it was 1.78; in assay [3], 0.147; in assay [4] it was 1.2; in [5], 1.36; in assay [6], 2.01. Also, the composite z-score in [7] was 1.45; in assay [9] it was 1.43; in assay [10], -0.0867; in [11], 1.54; in assay [15] it was 3.78; in assay [17], 0.17. In addition, the composite z-score in assay [18] came to 0.245; in assay [19] it was 0.684; in assay [20], 0.11. The z-score in assay [8] is 3.22 (inactive); in assay [12] it was 1.1 (inactive); in assay [13], 0.626 (inactive); in [14], 0.0958 (inactive); in assay [16], 0.515 (inactive).

As for `CCCNC(=O)[C@@]1(c2ccc([N+](=O)[O-])cc2)CC(=O)N(CC23CC4CC(CC(C4)C2)C3)[C@@H]1c1ccc(CO)cc1`, the composite z-score is -0.271 in [1]; 0.515 in assay [2]; 0.0422 in [3]; 0.303 in assay [4]; 0.143 in assay [5]; 0.582 in [6]. The composite z-score in assay [7] came out at 0.791; in [9], 1.13; in [10], 0.358; in [11] it was 0.89; in assay [15], 0.907; in assay [17], 0.164. Besides, the figures for the composite z-score in assay [18], in assay [19] and in assay [20] were 0.701, 0.305 and 0.105, respectively. Also, the z-score in assay [8] is -1.75 (inactive); in assay [12], -0.057 (inactive); in [13] it was -0.403 (inactive); in assay [14] it was 4.67 (inactive); in assay [16] it was 0.156 (inactive).

Take `COCCOC(=O)N1C(=O)[C@@]2(c3ccccc31)[C@H](C(=O)Nc1nc3ccccc3s1)[C@H]1C(=O)O[C@H](c3ccccc3)[C@H](c3ccccc3)N1[C@@H]2c1ccc(OCCO)cc1`: the composite z-score in [1] was 0.001; in assay [2] it was 0.686; in [3], -0.0426; in [4] it was 0.738; in [5] it was 0.907; in assay [6], 0.897. The composite z-score in assay [7] is 1.18; in [9], 0.381; in assay [10] it was -0.117; in [11], 1.54; in assay [15] it was 3.23; in [17] it was -0.0767. For the same compound, the composite z-score in assay [18] is 1.76; in assay [19], 1.13; in [20], -0.0581. In addition, the z-score in assay [8] is 2.77 (inactive); in [12], 1.13 (inactive); in assay [13] it was 1.36 (inactive); in assay [14], 3.37 (inactive); in assay [16] it was 1.07 (inactive).

Consider `O=C1O[C@@H](c2ccccc2)[C@@H](c2ccccc2)N2[C@@H](c3ccc(O)cc3)[C@]3(C(=O)Nc4ccc(C#CC5=CCCCC5)cc43)[C@@H](C(=O)O)[C@H]12`, for which the composite z-score is 0.638 in [1]; 1.56 in assay [2]; -0.0908 in assay [3]; 0.725 in [4]; 0.798 in assay [5]; 1.2 in [6]. The composite z-score in [7] is 1.14; in [9], 0.437; in [10], 0.0274; in [11] it was 1.53; in assay [15], 2.86; in [17] it was 0.246. The composite z-score in [18] was 0.878; in assay [19], 0.925; in assay [20] it was -0.0315. Also, the z-score was -0.611 (inactive) in assay [8]; -2.6 (inactive) in assay [12]; -3.2 (inactive) in [13]; -2.21 (inactive) in assay [14]; 3.68 (inactive) in assay [16].

For the compound `COCCOC(=O)N1C(=O)[C@@]2(c3cc(C#CCCO)ccc31)[C@H](c1ccc(O)cc1)N1[C@H](c3ccccc3)[C@H](c3ccccc3)OC(=O)[C@H]1[C@@H]2C(N)=O`, the composite z-score in assay [1] is 1.04; in assay [2], 0.751; in assay [3], -0.0173; in [4], 0.203; in assay [5], -0.982; in [6] it was 1.08. For the same compound, the composite z-score in assay [7] was found to be 1.42; in assay [9], 0.102; in [10] it was 0.113; in [11], 1.14; in [15] it was 1.51; in assay [17] it was 0.0002. Also, the composite z-score in assay [18] was -0.243; in [19], 0.213; in assay [20], -0.178. For the same compound, the z-score was -0.966 (inactive) in assay [8]; 0.253 (inactive) in assay [12]; 0.479 (inactive) in [13]; 0.418 (inactive) in [14]; -0.834 (inactive) in assay [16].

Regarding `COc1ccc(CCNC(=O)[C@@]2(c3ccc([N+](=O)[O-])cc3)CC(=O)N(CC34CC5CC(CC(C5)C3)C4)[C@@H]2c2ccc(CO)cc2)cc1`, the composite z-score in [1] was 0.281; in assay [2] it was 0.441; in assay [3], -0.0039; in assay [4] it was 0.268; in [5], 1.14; in assay [6], 1.22. For the same compound, the composite z-score in assay [7] turned out to be 1.15; in assay [9], 0.298; in assay [10] it was 0.0848; in assay [11], 1.37; in [15], 2.11; in [17] it was 0.257. The composite z-score in assay [18] was found to be 0.71; in assay [19], 1.16; in assay [20], 0.544. In addition, the z-score in assay [8] is -0.0918 (inactive); in [12], 0.719 (inactive); in assay [13], -0.063 (inactive); in assay [14] it was 6.65 (inactive); in [16] it was -0.108 (inactive).

For the compound `N#Cc1ccc(NN2C(C(O)c3ccc([N+](=O)[O-])cc3)C=CC3C(=O)N(c4ccccc4)C(=O)C32)cc1` (stereo not given), the composite z-score was 0.298 in [1]; -0.0479 in [2]; 0.11 in [3]; 0.921 in [4]; 1.59 in assay [5]; 1.66 in [6]. In addition, the composite z-score in assay [7] is 1.35; in assay [9], 0.899; in [10], -0.287; in assay [11], 0.698; in [15], 3.29; in assay [17] it was 0.0478. For the same compound, the composite z-score is -0.299 in assay [18], 1.06 in assay [19] and 0.0478 in assay [20]. The z-score was 0.536 (inactive) in assay [8]; -0.0094 (inactive) in assay [12]; 1.2 (inactive) in assay [13]; 1.39 (inactive) in [14]; -1.75 (inactive) in [16].

With `COCC1=C2[C@@H](CCc3ccccc3)OB(O)C[C@@H]2[C@@H]2C(=O)N(Cc3ccccc3)C(=O)[C@@H]2C1`, the composite z-score in assay [1] was -0.505; in [2] it was -0.138; in assay [3] it was -0.0419; in assay [4], 0.135; in [5], -0.0585; in [6], 0.0327. For the same compound, the composite z-score in assay [7] was -0.0593; in [9] it was -0.492; in assay [10], -0.201; in assay [11] it was 0.229; in [15], 0.295; in assay [17], -0.155. The composite z-score in assay [18] is 0.198; in assay [19] it was -0.0497; in assay [20], -0.132. In addition, the z-score was -3.66 (inactive) in [8]; -0.471 (inactive) in assay [12]; -1.22 (inactive) in assay [13]; -0.37 (inactive) in assay [14]; -0.715 (inactive) in assay [16].

For `O=C(OCCF)C1=CCC(c2cccc(Cl)c2)O1` (stereo not given), the composite z-score was -0.422 in assay [1]; 0.0213 in assay [2]; -0.0907 in assay [3]; 0.193 in assay [4]; 0.926 in assay [5]; -0.0442 in [6]. Moreover, the composite z-score in assay [7] was 1.03; in assay [9] it was 0.5; in assay [10], -0.226; in [11], 0.581; in [15], 0.856; in assay [17], -0.141. The composite z-score was 0.207 in [18], 0.1 in assay [19] and -0.0121 in assay [20]. Moreover, the z-score in [8] was -1.68 (inactive); in assay [12], -3.17 (inactive); in assay [13] it was -0.988 (inactive); in assay [14], 2.82 (inactive); in assay [16], -0.0288 (inactive).
